This is an account of results in PubChem BioAssay (NCI).

About 83,000 compounds went through this panel and 20% of them were active in at least one assay; those are over-represented in the sample as a whole.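 Each cell line was grown in a 96-well plate and treated with one concentration of compound for 48 hours. Values below 10 were considered active.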 A number with no mark means an inactive call. Active and inactive are the calls of the source.

Among the test systems are NCI-H23 lung; NCI-H226 lung; NCI-H322M lung; HOP-62 NSCLC; NCI-H460 lung; HOP-92 NSCLC; NCI-H522 lung; A549/ATCC NSCLC; 786-0 renal; COLO 205 colon; DU-145 prostate; K-562 leukemia; MALME-3M melanoma; MDA-MB-231 breast; SF-268 CNS; SF-295 CNS; SF-539 CNS; UACC-257 melanoma; M14 melanoma.
Holding throughout (experiment): NCI-60 one-dose screen, 48 h (100 = growth as untreated, 0 = no growth, -100 = all killed)
Holding throughout (conditions): 10 µM unless noted

Take `Cc1ccc(C2CC(c3cccc(Nc4ccncc4)c3)=NN2c2ccc(Cl)cc2)cc1` (configuration not stated): the growth in the assay with NCI-H23 lung is -83.2% (active); with NCI-H226 lung, -38.8% (active); in the assay on NCI-H322M lung it was -99.7% (active); with HOP-62 NSCLC, -65.9% (active); in the assay with NCI-H460 lung, -76.1% (active); in the assay on HOP-92 NSCLC, -90.3% (active). The growth in the assay on NCI-H522 lung is -71.2% (active); in the assay with A549/ATCC NSCLC, -34.5% (active); in the assay on 786-0 renal it was -88.4% (active); in the assay on COLO 205 colon, -66.3% (active); with DU-145 prostate, -93.3% (active); with K-562 leukemia, -18.8% (active). In addition, the growth is -86% (active) in the assay with MALME-3M melanoma; -86% (active) in the assay with MDA-MB-231 breast; -72% (active) in the assay with SF-268 CNS; -85.6% (active) with SF-295 CNS; -96.2% (active) in the assay with SF-539 CNS; -35.1% (active) in the assay with UACC-257 melanoma. Moreover, the growth in the assay with M14 melanoma is -57.3% (active).
Regarding `CC(C)(O)C1CCCN1C(=O)c1ccccc1I` (configuration not stated), the growth with NCI-H23 lung was 94.6%; in the assay with NCI-H226 lung, 89.4%; in the assay with NCI-H322M lung, 101%; with HOP-62 NSCLC, 95.4%; in the assay with NCI-H460 lung, 85.8%; in the assay on HOP-92 NSCLC, 58.6%. In addition, the growth was 83.9% with NCI-H522 lung; 92.1% with A549/ATCC NSCLC; 87.7% in the assay with 786-0 renal; 105% in the assay on COLO 205 colon; 111% in the assay on DU-145 prostate; 83.5% in the assay on K-562 leukemia. Besides, the growth with MALME-3M melanoma was 109%; with MDA-MB-231 breast it was 84%; in the assay with SF-268 CNS it was 91.5%; in the assay on SF-295 CNS it was 84.4%; in the assay with SF-539 CNS, 105%; in the assay on UACC-257 melanoma it was 104%. In addition, the growth in the assay with M14 melanoma is 95.1%.
In the case of `C[C@]12CCc3nc(Nc4cccc(O)c4)sc3C1=CC[C@@H]1[C@@H]2CC[C@]2(C)/C(=N\NC(N)=S)CC[C@@H]12`, the growth in the assay on NCI-H23 lung is 57.3%; in the assay with NCI-H226 lung, 91.8%; with NCI-H322M lung, 73.5%; in the assay with HOP-62 NSCLC, 32%; in the assay with NCI-H460 lung it was 21.3%; with HOP-92 NSCLC, 52.1%. Also, the growth with NCI-H522 lung was -12.2% (active); with A549/ATCC NSCLC it was 59.3%; in the assay with 786-0 renal it was -36% (active); in the assay on COLO 205 colon it was 42.7%; with DU-145 prostate, 8.45% (active); in the assay with K-562 leukemia it was 3.19% (active). The growth in the assay on MALME-3M melanoma is 39%; in the assay on MDA-MB-231 breast it was 26.2%; with SF-268 CNS it was 37.6%; in the assay with SF-295 CNS, -34% (active); in the assay on SF-539 CNS, -48% (active); in the assay on UACC-257 melanoma, 74%. For the same compound, the growth in the assay on M14 melanoma is 31.1%.
Consider `COc1ccc(Cc2nc3cc(OC)c(OC)cc3c(=O)[nH]2)cc1`, for which the growth in the assay on NCI-H23 lung is 59.6%; with NCI-H226 lung it was 98%; in the assay on NCI-H322M lung, 167%; with HOP-62 NSCLC, 140%; with NCI-H460 lung it was 89.4%; in the assay on HOP-92 NSCLC it was 108%. Also, the growth in the assay on NCI-H522 lung is 52.1%; in the assay on A549/ATCC NSCLC, -5.67% (active); with 786-0 renal it was 86.9%; in the assay on COLO 205 colon, 68.5%; in the assay on DU-145 prostate, 39.5%; in the assay with K-562 leukemia, 115%. Moreover, the growth is 273% in the assay on MALME-3M melanoma; 73.3% with MDA-MB-231 breast; 30.5% in the assay on SF-268 CNS; 65.3% with SF-295 CNS; 100% in the assay on SF-539 CNS; 4.95% (active) with UACC-257 melanoma. The growth in the assay on M14 melanoma is 48.8%.
On to `COc1cc(-c2cc(=O)oc3cc(O)ccc23)c(OC)c2c1OCO2`, for which the growth with NCI-H23 lung is 83.5%; in the assay with NCI-H226 lung it was 86.4%; with NCI-H322M lung it was 89.4%; in the assay with HOP-62 NSCLC it was 92.7%; in the assay on NCI-H460 lung, 88.9%; in the assay with HOP-92 NSCLC it was 79%. Besides, the growth in the assay on NCI-H522 lung is 81.7%; in the assay on A549/ATCC NSCLC, 87%; in the assay with 786-0 renal it was 95.6%; in the assay on COLO 205 colon, 102%; in the assay on DU-145 prostate, 101%; in the assay with K-562 leukemia it was 90.3%. For the same compound, the growth in the assay on MALME-3M melanoma was 88.7%; in the assay on MDA-MB-231 breast it was 93.7%; with SF-268 CNS, 92.4%; in the assay on SF-295 CNS, 92%; with SF-539 CNS, 92.1%; in the assay on UACC-257 melanoma, 101%. In addition, the growth with M14 melanoma was 96.5%.
In the case of `O=C(Nc1ccc(Cl)cc1)Nc1ccc(Cl)c(Cl)c1`, the growth in the assay with NCI-H23 lung is -54.2% (active); with NCI-H226 lung, 16.3%; with NCI-H322M lung, 23.7%; in the assay on HOP-62 NSCLC, 40.8%; with NCI-H460 lung, -9.05% (active); in the assay on HOP-92 NSCLC it was 4.68% (active). The growth was 0.643% (active) in the assay with NCI-H522 lung; 12.6% with A549/ATCC NSCLC; 39.1% with 786-0 renal; -2.8% (active) with COLO 205 colon; 10.7% with DU-145 prostate; 4.12% (active) with K-562 leukemia. Moreover, the growth with MALME-3M melanoma was -1.33% (active); in the assay with MDA-MB-231 breast, 37.6%; in the assay with SF-268 CNS, 36.1%; in the assay on SF-295 CNS, -50.7% (active); with SF-539 CNS, -19.2% (active); in the assay with UACC-257 melanoma it was 43%. The growth with M14 melanoma was 22.8%.
For `CCN(CC)S(=O)(=O)c1cccc([N+](=O)[O-])c1`, the growth with NCI-H23 lung was 102%; with NCI-H226 lung it was 85.3%; in the assay with NCI-H322M lung, 104%; in the assay with HOP-62 NSCLC it was 74.5%; with NCI-H460 lung it was 99.5%; in the assay on HOP-92 NSCLC it was 87.9%. Further, the growth with NCI-H522 lung was 72.3%; with A549/ATCC NSCLC, 65.3%; in the assay with 786-0 renal it was 89.4%; in the assay on COLO 205 colon it was 102%; in the assay on DU-145 prostate, 117%; in the assay with K-562 leukemia, 96%. For the same compound, the growth in the assay with MALME-3M melanoma was 99.2%; with MDA-MB-231 breast, 105%; in the assay with SF-268 CNS, 93.4%; in the assay on SF-295 CNS, 94.4%; in the assay on SF-539 CNS, 98.9%; in the assay on UACC-257 melanoma it was 67%. Also, the growth in the assay with M14 melanoma was 84.9%.
Take `C#Cc1cccc(NC(=O)Nc2cccc(N=C=S)c2)c1`: the growth was 99.3% [8.25 µM] with NCI-H23 lung; 101% [8.25 µM] with NCI-H226 lung; 95.1% [8.25 µM] in the assay with NCI-H322M lung; 115% [8.25 µM] in the assay with HOP-62 NSCLC; 112% [8.25 µM] in the assay on NCI-H460 lung; 106% [8.25 µM] in the assay with HOP-92 NSCLC. For the same compound, the growth with NCI-H522 lung is 90.9% [8.25 µM]; in the assay with A549/ATCC NSCLC, 90.8% [8.25 µM]; with 786-0 renal, 95.4% [8.25 µM]; in the assay on COLO 205 colon, 130% [8.25 µM]; in the assay on DU-145 prostate it was 107% [8.25 µM]; in the assay on K-562 leukemia, 107% [8.25 µM]. Also, the growth was 90.6% [8.25 µM] with MALME-3M melanoma; 94.5% [8.25 µM] with MDA-MB-231 breast; 95.4% [8.25 µM] in the assay on SF-268 CNS; 101% [8.25 µM] with SF-295 CNS; 102% [8.25 µM] with SF-539 CNS; 102% [8.25 µM] in the assay on UACC-257 melanoma. Also, in the assay with M14 melanoma, the growth is 98.5% [8.25 µM].
